This is part of a sample that, as a whole, favours compounds with a hit. Of some 83,000 tested, about 20% had one in any assay.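 Compound tested at a single concentration for 48 hours in 96-well plates; a percent growth value below 10 was scored as active.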 The source made the active and inactive calls.
Assays:
Test in all cases: NCI-60 one-dose screen, 48 h (100 = growth as untreated, 0 = no growth, -100 = all killed)
HCT-15 colon = conditions: 10 µM unless noted
HT29 colon = conditions: 10 µM unless noted
SNB-75 CNS = conditions: 10 µM unless noted
SNB-19 CNS = conditions: 10 µM unless noted
U251 CNS = conditions: 10 µM unless noted
PC-3 prostate = conditions: 10 µM unless noted
SK-MEL-5 melanoma = conditions: 10 µM unless noted
LOX IMVI melanoma = conditions: 10 µM unless noted
SK-MEL-28 melanoma = conditions: 10 µM unless noted
SK-MEL-2 melanoma = conditions: 10 µM unless noted
SN12C renal = conditions: 10 µM unless noted
UO-31 renal = conditions: 10 µM unless noted
TK-10 renal = conditions: 10 µM unless noted
ACHN renal = conditions: 10 µM unless noted
CAKI-1 renal = conditions: 10 µM unless noted
HL-60(TB) leukemia = conditions: 10 µM unless noted
CCRF-CEM leukemia = conditions: 10 µM unless noted
EKVX NSCLC = conditions: 10 µM unless noted
A498 renal = conditions: 10 µM

Measured: growth

COc1ccc(/C=C\c2cc(OC)c(OC)c(OC)c2)c(NS(=O)(=O)c2ccc(C)cc2)c1O
active: SK-MEL-5 melanoma -42.3% | SK-MEL-2 melanoma -6.34% | HL-60(TB) leukemia 9.18%
inactive: HCT-15 colon 15.1% | HT29 colon 17.4% | SNB-75 CNS 41.6% | SNB-19 CNS 48.1% | U251 CNS 20.7% | PC-3 prostate 36.3% | LOX IMVI melanoma 18.3% | SK-MEL-28 melanoma 61.7% | SN12C renal 35.6% | UO-31 renal 53.4% | TK-10 renal 65.2% | ACHN renal 23.7% | CAKI-1 renal 19.8% | CCRF-CEM leukemia 21.9%

Fc1ccc2c(c1)c(-c1nc(-c3c[nH]c4ncccc34)cs1)cn2CCCCN1CCCCC1
active: HCT-15 colon -72% | HT29 colon -97% | SNB-75 CNS -70.5% | SNB-19 CNS -88.5% | U251 CNS -87.7% | PC-3 prostate -86.5% | SK-MEL-5 melanoma -83.1% | LOX IMVI melanoma -79.3% | SK-MEL-28 melanoma -86.9% | SK-MEL-2 melanoma -76.7% | SN12C renal -84.4% | UO-31 renal -86.9% | TK-10 renal -86.1% | ACHN renal -97.4% | HL-60(TB) leukemia -70% | CCRF-CEM leukemia -61.4%
inactive: EKVX NSCLC 23.3% | A498 renal 63.2%

CC(=O)OCC1O[C@@H]([S-])C(OC(C)=O)[C@H](OC(C)=O)[C@@H]1OC(C)=O.[Au+].c1ccc(CN2[CH-]N(Cc3ccccc3)C(c3ccccc3)=C2c2ccccc2)cc1
inactive: HT29 colon 50.3% | SNB-75 CNS 40.8% | SNB-19 CNS 36.8% | PC-3 prostate 39.4% | SK-MEL-5 melanoma 48.5% | SN12C renal 23.6% | UO-31 renal 45% | TK-10 renal 29.6% | ACHN renal 30.1% | A498 renal 42.1%
active: HCT-15 colon -63% | U251 CNS -59.3% | LOX IMVI melanoma -65.7% | SK-MEL-28 melanoma -56.8% | CCRF-CEM leukemia 7.57%

C[C@@H]1O[C@@H](O[C@H]2C[C@@H](O)[C@]3(CO)C4C(CC[C@]3(O)C2)[C@@]2(O)CC[C@H](C3=CC(=O)OC3)[C@@]2(C)C[C@H]4O)[C@H](O)[C@H](O)[C@H]1O (some centres undefined)
active: HCT-15 colon -74.6% | HT29 colon -85.2% | SNB-75 CNS -83.9% | SNB-19 CNS -94.6% | U251 CNS -97.3% | PC-3 prostate 6.86% | SK-MEL-5 melanoma -95.5% | LOX IMVI melanoma -88.2% | SK-MEL-28 melanoma -87.6% | SK-MEL-2 melanoma -59.9% | EKVX NSCLC -74.3% | SN12C renal -22.5% | UO-31 renal -87.3% | TK-10 renal -65% | CAKI-1 renal -73.4% | A498 renal -6.39% | HL-60(TB) leukemia -53.2% | CCRF-CEM leukemia -12%

C=CC[PH+](c1ccccc1)c1ccccc1.C=CC[PH+](c1ccccc1)c1ccccc1.[Cl][Pt][Cl]
active: LOX IMVI melanoma -6.81% | HL-60(TB) leukemia -19.4% | CCRF-CEM leukemia 3.7%
inactive: HCT-15 colon 31.4% | HT29 colon 41.1% | SNB-75 CNS 66.2% | SNB-19 CNS 70.5% | U251 CNS 37.5% | PC-3 prostate 54.4% | SK-MEL-5 melanoma 85.8% | SK-MEL-28 melanoma 28.4% | SK-MEL-2 melanoma 71.1% | EKVX NSCLC 50.8% | SN12C renal 30.6% | UO-31 renal 31.5% | TK-10 renal 73.7% | CAKI-1 renal 77.9% | A498 renal 99%

C/C(=C\c1ccn(-c2ccc(N)cc2)n1)[C@@H]1C[C@@H]2O[C@]2(C)CCC[C@H](C)[C@H](O)[C@@H](C)C(=O)C(C)(C)[C@@H](O)CC(=O)O1
inactive: HCT-15 colon 20% | HT29 colon 15.4% | SNB-19 CNS 33.3% | U251 CNS 25.9% | PC-3 prostate 13.2% | SK-MEL-5 melanoma 10.9% | LOX IMVI melanoma 29.5% | SK-MEL-28 melanoma 59.4% | SK-MEL-2 melanoma 35.8% | EKVX NSCLC 54.7% | SN12C renal 39.6% | UO-31 renal 38.5% | TK-10 renal 54.6% | ACHN renal 45.7% | CAKI-1 renal 43.2% | CCRF-CEM leukemia 16.8%
active: SNB-75 CNS 3.99% | HL-60(TB) leukemia 5.9%

Brc1ccc2c(c1)c(-c1nc(-c3c[nH]c4ncccc34)cs1)cn2CCN1CCOCC1
inactive: HCT-15 colon 35.5% | HT29 colon 57.8% | SNB-75 CNS 56.4% | SNB-19 CNS 71.6% | U251 CNS 52.8% | PC-3 prostate 30.3% | SK-MEL-5 melanoma 51.3% | LOX IMVI melanoma 66.7% | SK-MEL-28 melanoma 94.5% | SK-MEL-2 melanoma 80% | EKVX NSCLC 43.5% | SN12C renal 71.5% | UO-31 renal 35.8% | TK-10 renal 74.1% | ACHN renal 55.2% | A498 renal 88.7% | HL-60(TB) leukemia 71% | CCRF-CEM leukemia 45.8%

CN1C(=O)C(=Cc2cn(CCCCCCn3c4ccccc4c(=O)c4ccccc43)c3ccccc23)C(=O)N(C)C1=O
inactive: HCT-15 colon 92.1% | HT29 colon 96.1% | SNB-75 CNS 91.4% | SNB-19 CNS 104% | U251 CNS 99.2% | PC-3 prostate 89.8% | SK-MEL-5 melanoma 94.3% | LOX IMVI melanoma 93% | SK-MEL-28 melanoma 98% | SK-MEL-2 melanoma 92.8% | EKVX NSCLC 96.2% | SN12C renal 104% | UO-31 renal 65.6% | TK-10 renal 111% | ACHN renal 92.9% | HL-60(TB) leukemia 79.3% | CCRF-CEM leukemia 109%

C=C1[C@@H](C)[C@H]2[C@H](Cc3ccccc3)NC(=O)[C@]23[C@@H](O)/C=C/[C@@](C)(O)C(=O)[C@@H](C)C/C=C/[C@H]3[C@@H]1O
inactive: HCT-15 colon 66.1% | HT29 colon 25.3% | SNB-19 CNS 40.7% | U251 CNS 21.9% | PC-3 prostate 45.2% | SK-MEL-5 melanoma 77.6% | SK-MEL-28 melanoma 67.1% | SK-MEL-2 melanoma 65.1% | EKVX NSCLC 57.2% | SN12C renal 66.1% | UO-31 renal 31.6% | TK-10 renal 39.6% | ACHN renal 45.6% | CAKI-1 renal 52.5% | HL-60(TB) leukemia 73.4% | CCRF-CEM leukemia 48%
active: SNB-75 CNS -8.47%

Nc1c(F)cc(-c2nc3cc(F)ccc3[se]2)cc1F
inactive: HCT-15 colon 22% | HT29 colon 46.4% | SNB-75 CNS 92.2% | SNB-19 CNS 104% | U251 CNS 93.6% | PC-3 prostate 72.1% | SK-MEL-5 melanoma 56.1% | LOX IMVI melanoma 89.3% | SK-MEL-28 melanoma 116% | SK-MEL-2 melanoma 107% | EKVX NSCLC 47.6% | SN12C renal 85.9% | UO-31 renal 60.2% | TK-10 renal 27.7% | ACHN renal 68.7% | A498 renal 38.9% | HL-60(TB) leukemia 83.5% | CCRF-CEM leukemia 88.7%

COc1cccc2c1c(C(=O)c1ccco1)cn2Cc1ccc(F)cc1
inactive: HCT-15 colon 103% | HT29 colon 118% | SNB-75 CNS 121% | SNB-19 CNS 119% | U251 CNS 112% | PC-3 prostate 105% | SK-MEL-5 melanoma 96.3% | LOX IMVI melanoma 109% | SK-MEL-28 melanoma 123% | SK-MEL-2 melanoma 73.8% | EKVX NSCLC 172% | SN12C renal 72.4% | UO-31 renal 77.1% | TK-10 renal 143% | ACHN renal 107% | CAKI-1 renal 184% | A498 renal 135% | HL-60(TB) leukemia 162% | CCRF-CEM leukemia 177%

c1cnc2[nH]cc(-c3csc(-c4cn(CCCCN5CCCCC5)c5ccccc45)n3)c2c1
inactive: HCT-15 colon 51% | HT29 colon 34.4% | SNB-75 CNS 70.3% | SNB-19 CNS 90.4% | U251 CNS 86.3% | PC-3 prostate 63.1% | SK-MEL-5 melanoma 70.4% | LOX IMVI melanoma 84.2% | SK-MEL-28 melanoma 83% | SK-MEL-2 melanoma 97.6% | EKVX NSCLC 83.1% | SN12C renal 75.2% | UO-31 renal 49.2% | TK-10 renal 124% | ACHN renal 98.5% | A498 renal 95.7% | HL-60(TB) leukemia 47.9% | CCRF-CEM leukemia 62.9%

COC(=O)CC[C@H](Cc1ccccc1)NC(=O)c1csc([C@@H](C[C@H](C(C)C)N(C)C(=O)[C@@H](NC(=O)[C@H]2CCCCN2C)C(C)C)OC(C)=O)n1
active: HT29 colon 5.29% | SK-MEL-5 melanoma -13.4% | A498 renal 5.63%
inactive: HCT-15 colon 57.6% | SNB-75 CNS 34.3% | SNB-19 CNS 44.2% | U251 CNS 12.5% | PC-3 prostate 39.8% | LOX IMVI melanoma 29.3% | SK-MEL-28 melanoma 77.3% | SK-MEL-2 melanoma 54.1% | EKVX NSCLC 44.1% | SN12C renal 43.8% | UO-31 renal 49.7% | TK-10 renal 42.5% | ACHN renal 23.9% | CCRF-CEM leukemia 19.8%

Clc1ccc(CO/N=C(\Cn2ccnc2)c2ccc(Cl)cc2Cl)c(Cl)c1
active: HCT-15 colon 6.36% | HT29 colon -19.4% | U251 CNS -21.2% | PC-3 prostate 4.16% | SK-MEL-5 melanoma -93.5% | SK-MEL-2 melanoma -48% | EKVX NSCLC 6.63% | SN12C renal 2.12% | UO-31 renal -3% | TK-10 renal -1.82% | ACHN renal 6.26% | CAKI-1 renal 1.17% | A498 renal -5.95% | HL-60(TB) leukemia -23% | CCRF-CEM leukemia -13.1%
inactive: SNB-75 CNS 30.4% | SNB-19 CNS 17.7% | SK-MEL-28 melanoma 28%

COc1ccc2c(c1)c(-c1nc(-c3cn(C)c4ncccc34)cs1)cn2CCN1CCOCC1
inactive: HCT-15 colon 20.9% | HT29 colon 25.9% | SNB-75 CNS 63.3% | SNB-19 CNS 33.1% | U251 CNS 28.2% | PC-3 prostate 17.6% | SK-MEL-5 melanoma 30.7% | SK-MEL-28 melanoma 56.1% | SK-MEL-2 melanoma 56% | EKVX NSCLC 61.1% | SN12C renal 34.3% | TK-10 renal 49.4% | ACHN renal 32.1% | A498 renal 76.1% | HL-60(TB) leukemia 31.3% | CCRF-CEM leukemia 31.1%
active: UO-31 renal 3.02%

COc1cccc(/C=C/[N+](=O)[O-])c1
inactive: SNB-75 CNS 68.1% | SNB-19 CNS 71.8% | U251 CNS 54.4% | PC-3 prostate 63.6% | SK-MEL-5 melanoma 80.6% | SK-MEL-28 melanoma 50.2% | SK-MEL-2 melanoma 97.4% | EKVX NSCLC 89.2% | SN12C renal 99.5% | UO-31 renal 45.8% | TK-10 renal 90.9% | ACHN renal 74.7% | CAKI-1 renal 96.8% | A498 renal 43.8% | HL-60(TB) leukemia 17.4% | CCRF-CEM leukemia 51.2%
active: HCT-15 colon -9.58% | HT29 colon -48.6% | LOX IMVI melanoma -80.6%

CC(C)(C)N1CC1C#N (centres undefined)
inactive: HCT-15 colon 99.6% | HT29 colon 105% | SNB-75 CNS 98.3% | SNB-19 CNS 97.2% | U251 CNS 100% | PC-3 prostate 103% | SK-MEL-5 melanoma 105% | LOX IMVI melanoma 101% | SK-MEL-28 melanoma 110% | SN12C renal 103% | UO-31 renal 92.1% | TK-10 renal 98% | ACHN renal 101% | CAKI-1 renal 92.6% | A498 renal 105% | HL-60(TB) leukemia 98.3% | CCRF-CEM leukemia 101%

Source: PubChem BioAssay (NCI)
